Test systems include NCI-H23 lung; NCI-H226 lung; NCI-H322M lung; HOP-62 NSCLC; NCI-H460 lung; HOP-92 NSCLC; NCI-H522 lung; A549/ATCC NSCLC; 786-0 renal; COLO 205 colon.
Holding throughout (assay): NCI-60 one-dose screen, 48 h (100 = growth as untreated, 0 = no growth, -100 = all killed)
Settings in all cases: 10 µM unless noted

In PubChem BioAssay (NCI) one finds growth data, which are given here for 13 compounds.

Compounds without any hit were thinned out: in the full panel of roughly 83,000, 20% have a hit.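 A percent growth of 40 corresponds to 60% growth inhibition; 0 means no net growth; -100 means all cells died. Active threshold: below 10.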 Values without a mark were called inactive. The source made the active and inactive calls.

`Oc1c(Br)cc(Br)c2ccc(Cn3cc(-c4ccc(C(F)(F)F)cc4)nn3)nc12`: the growth with NCI-H23 lung was 84.7%; in the test with NCI-H226 lung, 85%; in the test with NCI-H322M lung, 103%; in the test with HOP-62 NSCLC it was 98.9%; in the test on NCI-H460 lung, 103%; in the test with HOP-92 NSCLC, 21.5%. For the same compound, the growth in the test with NCI-H522 lung is -43.5% (active); with A549/ATCC NSCLC it was 103%; with 786-0 renal, 96.9%; with COLO 205 colon, 59.7%.
Turning to `COc1ccccc1N1CCCCC1`, the growth with NCI-H23 lung was 102%; in the test with NCI-H226 lung it was 104%; in the test with NCI-H322M lung it was 108%; in the test with HOP-62 NSCLC it was 90.4%; with NCI-H460 lung, 109%; with HOP-92 NSCLC, 104%. The growth with NCI-H522 lung is 93.8%; in the test on A549/ATCC NSCLC, 101%; in the test with 786-0 renal it was 95.8%; in the test on COLO 205 colon, 113%.
As to `COc1ccc(OC)c(-c2nc(SCC(=O)c3ccc(C#N)cc3)[nH]c(=O)c2C#N)c1`, the growth with NCI-H23 lung was 98.1%; in the test with NCI-H226 lung it was 101%; with NCI-H322M lung, 105%; in the test on HOP-62 NSCLC, 99.7%; with NCI-H460 lung, 112%; in the test with HOP-92 NSCLC, 99%. Moreover, the growth in the test with NCI-H522 lung was 90.4%; with A549/ATCC NSCLC, 103%; with 786-0 renal it was 101%; in the test on COLO 205 colon, 86.9%.
For `CN(C)c1ccc(C(=O)OCCCCCCl)cc1`, the growth was 90.7% in the test with NCI-H23 lung; 99% in the test with NCI-H226 lung; 85.4% in the test with NCI-H322M lung; 91.8% with HOP-62 NSCLC; 104% in the test with NCI-H460 lung; 89.3% in the test with HOP-92 NSCLC. The growth in the test on NCI-H522 lung was 89.2%; with A549/ATCC NSCLC, 100%; with 786-0 renal, 95.3%; in the test on COLO 205 colon it was 110%.
Take `O=C(/C=C(/C=C/c1ccc2[nH]ccc2c1)OB(F)F)/C=C/c1ccc2[nH]ccc2c1`: the growth in the test on NCI-H23 lung is -26.6% (active); in the test with NCI-H226 lung it was -59.5% (active); with NCI-H322M lung, 27.5%; in the test with HOP-62 NSCLC, -16.5% (active); with NCI-H460 lung, 0.421% (active); in the test with HOP-92 NSCLC, 4.49% (active). Besides, the growth is -68.5% (active) with NCI-H522 lung, -53.6% (active) with A549/ATCC NSCLC, -57.1% (active) with 786-0 renal and -38.4% (active) in the test with COLO 205 colon.
For the compound `C/C(Cc1ccc(Cl)cc1)=C(\c1ccc(O)cc1)c1ccc(Cl)cc1`, the growth with NCI-H23 lung was 85.2%; with NCI-H226 lung it was 93.3%; in the test with NCI-H322M lung it was 83.3%; with HOP-62 NSCLC it was 110%; in the test with NCI-H460 lung, 91.5%; in the test on HOP-92 NSCLC it was 83.1%. The growth was 84.1% with NCI-H522 lung, 94.8% with A549/ATCC NSCLC, 89.5% in the test on 786-0 renal and 109% in the test on COLO 205 colon.
`COc1ccc(C(C)=O)cc1S(=O)(=O)Nc1c(N)nc(SC)[nH]c1=O`: the growth with NCI-H23 lung was 91.3%; with NCI-H226 lung, 104%; in the test with NCI-H322M lung, 96.9%; in the test on HOP-62 NSCLC it was 110%; in the test with NCI-H460 lung it was 103%; in the test with HOP-92 NSCLC, 115%. The growth in the test with NCI-H522 lung was 98.6%; in the test with A549/ATCC NSCLC, 99.7%; in the test with 786-0 renal it was 102%; in the test on COLO 205 colon, 101%.
With `COC(=O)C1Cc2ccccc2CN1C(=O)c1ccc2c(c1)Cc1ccccc1-2` (centres undefined), the growth with NCI-H23 lung was 35.9% [50 µM]; in the test with NCI-H226 lung it was 45.3% [50 µM]; in the test on NCI-H322M lung, 68.2% [50 µM]; in the test on HOP-62 NSCLC it was 76.6% [50 µM]; in the test with NCI-H460 lung it was 34.4% [50 µM]; with HOP-92 NSCLC, 48.5% [50 µM]. Also, the growth was 18.5% [50 µM] in the test with NCI-H522 lung, 27.3% [50 µM] in the test on A549/ATCC NSCLC, 54% [50 µM] in the test on 786-0 renal and 32.2% [50 µM] in the test with COLO 205 colon.
Turning to `O=S(=O)(NCCCNc1nccc(-c2c(-c3ccc(F)c(O)c3)nc3occn23)n1)c1ccc(Cl)cc1`, the growth is 70.7% in the test with NCI-H23 lung; 103% in the test on NCI-H226 lung; 85.3% in the test on NCI-H322M lung; 88.3% with HOP-62 NSCLC; 62.3% in the test with NCI-H460 lung; 68.8% in the test on HOP-92 NSCLC. Moreover, the growth in the test on NCI-H522 lung is 63.1%; in the test with A549/ATCC NSCLC, 72.4%; in the test on 786-0 renal it was 106%; in the test on COLO 205 colon it was 42.9%.
Turning to `COc1ccc(-c2cc(-c3ccc(Cl)cc3)c(C#N)c(=O)n2Cc2ccc(C(=O)Nc3ccccc3N)cc2)cc1`, the growth in the test with NCI-H23 lung was 77.2%; in the test with NCI-H226 lung it was 81.2%; in the test with NCI-H322M lung, 89.3%; in the test with HOP-62 NSCLC it was 71.6%; with NCI-H460 lung, 94.6%; in the test on HOP-92 NSCLC it was 54.1%. Also, the growth is 53.9% in the test with NCI-H522 lung, 109% in the test with A549/ATCC NSCLC, 90.3% with 786-0 renal and 95.8% with COLO 205 colon.
Take `Cn1cc(C(=O)c2nc(-c3c[nH]c4ccccc34)no2)c2cc(F)ccc21`: the growth was 65.1% with NCI-H23 lung; 75.7% in the test on NCI-H226 lung; 62.3% in the test with NCI-H322M lung; 30.5% with HOP-62 NSCLC; 14.1% in the test on NCI-H460 lung; 43.6% in the test on HOP-92 NSCLC. Further, the growth is 2.36% (active) in the test on NCI-H522 lung, 40.6% in the test on A549/ATCC NSCLC, 54.6% in the test with 786-0 renal and 34.7% in the test on COLO 205 colon.
Turning to `CNc1nnc2n(-c3ccccc3)c(=O)c3cnn(-c4ccccc4)c3n12`, the growth in the test with NCI-H23 lung is 95.8%; with NCI-H226 lung it was 93.6%; in the test with NCI-H322M lung it was 100%; in the test on HOP-62 NSCLC, 64.7%; with NCI-H460 lung, 106%; with HOP-92 NSCLC, 78.3%. Further, the growth in the test with NCI-H522 lung is 41.8%; with A549/ATCC NSCLC it was 64.4%; in the test on 786-0 renal, 74.7%; in the test with COLO 205 colon it was 84.7%.
Regarding `CCN(CC)CCn1c2ccc(O)cc2c2sc3cc(O)ccc3c(=O)c21`, the growth in the test with NCI-H23 lung was 25.8%; in the test with NCI-H226 lung it was 68.2%; in the test on NCI-H322M lung it was 30%; in the test on HOP-62 NSCLC, 38.4%; with NCI-H460 lung, 8.46% (active); in the test with HOP-92 NSCLC it was 60.5%. For the same compound, the growth was 35.1% with NCI-H522 lung, 27% in the test on 786-0 renal and 30.3% in the test on COLO 205 colon.
